Only some compounds are listed: those with a hit (about 10% of all), similar ones and a draw of the others.
HP1b chromo inh: inhibitors of HP1-beta chromodomain binding to methylated histone tails; P83916; AlphaScreen HP1-beta / biotin-H3K9me3 peptide binding; Potency, µM (titrated, usually from 114 µM), inactives show at the top dose activity change, negative = inhibition, actives largely listed as inhibitors; 0.56% of 390,000 active; AID 540317; note: nearly all actives have a fitted effect of over 70% in size
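HP1-beta protein (50 nM final) preincubated 30 min at room temperature with biotinylated H3(1-18)K9me3 peptide (50 nM) in PBS pH 7.4, 0.01% Tween-20, then compound added for 30 min. AlphaScreen streptavidin donor/nickel chelate acceptor beads (10 ug/mL final), 30 min dark, luminescence read.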
GLS inh: inhibitors of human glutaminase (GLS); Potency, µM (titrated, usually from 45.5 µM), inactives show at the highest dose activity change, negative = inhibition, most hits filed as inhibitors; AID 624170; GLS enzymatic activity, qHTS titration; 0.21% of 410,000 active; note: % is set by controls: 0 for no effect and ±100 for the full control effect
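Read-out is an Amplex red fluorescence increase coupled through glutamate oxidase and HRP, measured before and after 30 min room-temperature incubation. hKGA is in 45 mM KH2PO4 (pH 8.2) with 0.02% Tween-20; glutamine added as 1mM solution.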
G9a block: blocks human histone lysine methyltransferase G9a. G9a H3K9 monomethylation, AlphaScreen, 2 h. Potency, µM (series often up to 102 µM), for inactives: at the top dose activity, negative = inhibition, usual class: inhibitors. 8.8% of 350,000 active. AID 504332; note: % is set by controls: 0 for no effect and ±100 for the full control effect; nearly all actives have a fitted effect of over 75% in size
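G9a (20 nM) preincubated 15 min RT with compounds, then 500 nM biotinylated H3K9 peptide and 20 uM SAM added; 2 h RT reaction. Monomethyl-H3K9 product detected by AlphaScreen with anti-H3K9me1 antibody, streptavidin donor and anti-rabbit IgG acceptor beads.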
JMJD2A Tudor: inhibitors of human JMJD2A Tudor domain. O75164. AlphaScreen JMJD2A-Tudor / H3K4me3 peptide binding. Potency, µM (titrated, usually from 114 µM), inactives show at the top dose activity change, negative = inhibition, actives largely listed as inhibitors. 4.4% of 390,000 active; note: % is set by controls: 0 for no effect and ±100 for the full control effect; nearly all actives have a fitted effect of over 50% in size
BAZ2B inh: BAZ2B (human) inhibition; 4.4% of 360,000 active; Potency, µM (titrated, usually from 114 µM), for the others: top-dose activity change, negative = inhibition, actives largely listed as inhibitors; AlphaScreen BAZ2B-H3K14Ac peptide displacement; AID 504333; note: % is set by controls: 0 for no effect and ±100 for the full control effect; nearly all actives have a fitted effect of over 60% in size
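Protein-peptide AlphaScreen: BAZ2B 50 nM, b-H3K14Ac 50 nM, 1x PBS pH 7.4 + 0.01% Tween-20. Preincubation 30 min RT; cpd 30 min RT (top 110 uM); beads 20 min RT, light-protected.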
Active calls of the source: *; ? = inconclusive; · = no result given; ! = repeats disagree; [ ] = remark or other dose. Calls come from the whole dose curve; as a rule, active = well fitted curve in the direction sought with a large enough effect; inconclusive = small, poorly fitted or top-dose-only effect, or another doubt; inactive = no such curve, though single readings can be large; an effect the other way counts as inactive or inconclusive. Potency is the fitted concentration of half-maximal effect.

SMILES	HP1b chromo inh	GLS inh	G9a block	JMJD2A Tudor	BAZ2B inh
CC1(C)CC(=O)C2=C(C1)NC1=C(C(=O)c3ccccc31)C2c1ccc(Cl)cc1 (centres undefined)	?	-2%	?	16µM*	11µM*
CCCCCCOC(=O)c1ccccc1NC(=O)/C=C/C(=O)O	92%	-12%	-2%[0.501 µM]	-8%	?
Cc1cccc(NC(=O)CSc2nc3ccc(NC(=O)COc4ccc(Cl)cc4)cc3s2)c1	26%	-7%	-25%[59 µM]	-16%	-14%
COc1cccc(CN(C)C(=O)c2cc(S(=O)(=O)N3CCN(c4ccccc4)CC3)ccc2Cl)c1	8%	4%	?	-16%	-32%
COCCn1cc(C(=O)NCc2cccs2)c2c3ccccc3n(C)c2c1=O	12%	-17%	50µM*	-14%	6%
CC(=O)c1ccccc1S(=O)(=O)N1CCN(c2nc(-c3cccs3)nc3ccccc23)CC1	16%	·	·	-28%	·
CC(C)(C)NCCOc1ccc(Br)cc1	-33%	6%	18µM*	3.5µM*	?
Cc1ccc(-n2ncc(C(=O)Nc3cc(Cl)ccc3Cl)c2C2CCNCC2)cc1	11%	-29%	45µM*	?	-10%
COc1ccccc1NC(=O)Nc1ccccc1SC	23%	-2%	28%	-16%	-5%
CCN1C[C@@H]2[C@@H]3C(=O)N(C)C(=O)[C@@H]3[C@](CC)(C1=O)N2C(=O)c1ccc(C)cc1	17%	-1%	·	-17%	·
CCOc1c(Br)cc(CNC2CCCCCCC2)cc1OC	17%	0%	-41%	-16%	-25%
CCCc1nnc(NC(=O)c2c(O)c3c([nH]c2=O)CCCC3)s1	37%	·	23%[59 µM]	14%	7%
COC(=O)c1c(C)cc(OC(=O)c2c(C)cc(O)c(C=O)c2O)c(C)c1O	·	·	-12%[2.33 µM]	·	·
O=C(O)c1cccnc1Cl	56%	-9%	?	-2%	?
CC(=O)Nc1ccc(N/C=C/C(=O)c2ccccc2)cc1	28%	-4%	·	-8%	1%
CCn1c(CCn2ccnc2C)n[nH]c1=S	23%	-1%	?	22µM*	3%
CCCCCOC(=O)C1=C(C)NC(=O)NC1c1ccccc1 (centres undefined)	42%	1%	18%[59 µM]	1%	-30%
CC(c1ccccc1)n1c(-c2ccncc2)n[nH]c1=S (centres undefined)	15%	6%	2.5µM*	18µM*	5%
O=c1[nH]c(=S)[nH]c2nc(-c3cccs3)cc(C(F)(F)F)c12	36%	-11%	79µM*	-15%	-6%
COc1cccc(C(=O)NC2C(=O)N3C(C(=O)O)=C(COC(C)=O)CSC23)c1 (centres undefined)	10%	-3%	-10%[12.7 µM]	-9%	?
CCN1CCCC1CNc1ncnc2c1[nH]c1ccc(Cl)cc12 (centres undefined)	15%	16%	50µM*	-20%	-1%
CCOC(=O)C1CCCN(CCC(=O)Nc2ccc(C)c(C)c2)C1 (centres undefined)	24%	?	?	-3%	-7%
COc1ccc(CCNC(=S)Nc2ccc(OC)cc2)cc1	-9%	67%	13%[59 µM]	-22%	-16%
CCN(CC)CCNC(=S)Nc1ccc2nc(N3CCCC3)cc(C)c2c1	34%	23%	45µM*	-1%	·
COc1ccc(NC(=S)NCCc2c(C)[nH]c3ccc(OC)cc23)cc1	-23%	11%	50µM*	?	·
SMILES	HP1b chromo inh	GLS inh	G9a block	JMJD2A Tudor	BAZ2B inh
COc1ccc(S(=O)(=O)NCC(c2ccc(N(C)C)cc2)N2CCOCC2)cc1 (centres undefined)	11%	25%	-25%[12.7 µM]	-23%	-31%
COc1ccc(CNc2ncc(-c3ccc(Cl)cc3)n2C)c(OC)c1OC	?	2%	71µM*	25µM*	?
N#Cc1ccccc1S(=O)(=O)N1CCN(CC(O)COc2ccccc2F)CC1 (centres undefined)	?	-9%	2.2µM*	3.2µM*	28µM*
COC(OC)c1nc(SCC(=O)Nc2cccc(Cl)c2)ncc1C(=O)O	52%	2%	·	-8%	3%
CCC(C)(C)c1ccc2c(c1)C(=O)c1ccccc1C2=O	?	0%	?	32µM*	32µM*
OC(COCC1COc2ccccc2O1)CN1CCN(c2ccccc2)CC1 (centres undefined)	-5%	25%	36%[0.501 µM]	?	79µM*
C=CCOc1ccccc1CN1CCCCCC1	?	-2%	·	1.4µM*	?
Cc1ccc(-n2c(C3CC3c3ccc(Cl)cc3)n[nH]c2=S)cc1 (centres undefined)	17%	-7%	2µM*	-27%	-28%
Oc1ccccc1CNc1cccc2cccnc12	-11%	2%	?	?	-37%
Cc1ccc(C(=O)CCC(=O)Nc2cccc(C(F)(F)F)c2)cc1C	37%	10%	·	6%	·
Cc1ccccc1NC(=O)c1ccc(Nc2c([N+](=O)[O-])cc([N+](=O)[O-])c3ccccc23)cc1	?	2%	7.9µM*	?	?
C/C(=N\N=c1/scc(C)n1Cc1ccco1)c1cccc([N+](=O)[O-])c1	?	12%	?	25µM*	10µM*
COc1ccc(C(=O)Oc2cccc3cccnc23)cc1[N+](=O)[O-]	18%	22%	2%	?	14µM*
COc1ccc(C(=O)Nc2cc3c(cc2C(=O)O)OCCCO3)c(OC)c1	0%	-6%	18%[59 µM]	-8%	0%
CN(C)N=Nc1ccc(-c2cn(Cc3ccccc3)cn2)cc1	-18%	4%	·	?	45µM*
CCn1c(C)cs/c1=N\C(=S)Nc1ccccc1C	-17%	7%	?	?	40µM*
C=CCn1c(COc2cccc3ccc(C)nc23)nnc1SCC(=O)O	33%	2%	-36%[59 µM]	28µM*	2%
CC(=O)Nc1ccc(NC(=O)C(C)OC(=O)c2cccc(S(=O)(=O)N3CCCC3)c2)cc1 (centres undefined)	20%	-12%	40µM*	-8%	2%
CCC(=O)N1CCc2cc(S(=O)(=O)NCCC(=O)N3CCN(c4cccc(C)c4)C(C)C3)ccc21 (centres undefined)	-6%	20%	·	?	-17%
CN(CC(=O)N1CCCCC1)S(=O)(=O)c1cccc2cccnc12	50%	-10%	?	1%	-6%
Cc1cc(Cl)cc(C)c1OCCOCCNCc1ccccc1	-4%	0%	·	22µM*	?
CC(C)(C)C(=O)Nc1ccc(C(=O)Nc2cccc(Oc3ccc(C(=O)O)c(C(=O)O)c3)c2)cc1	-2%	9%	45µM*	-33%	-33%
O=C(O)c1ccccc1NS(=O)(=O)c1ccc(NNC(=S)Nc2ccc(OC(F)F)cc2)c([N+](=O)[O-])c1	10µM*	?	10µM*	25µM*	7.9µM*
COc1ccccc1-n1c(C)nnc1SCC(=O)NCc1ccccc1	35%	1%	22%[59 µM]	-17%	34%
C=CCn1c(SCC(C)=O)nnc1-c1cc(-c2ccccc2)sc1N	-23%	15%	11µM*	?	?
CCOc1ccc(Nc2cc3n(c(=O)n2)CCc2cc(OC)c(OC)cc2-3)cc1	-2%	2%	-13%[2.33 µM]	-18%	-27%
